# Screens as filed in PubChem.
# Only some compounds are listed: those with a hit (about 15% of all), similar ones and a draw of the others.
# DT40 TDP1 no CPT: qHTS for Inhibitors of human tyrosyl-DNA phosphodiesterase 1 (TDP1): qHTS in cells in absence of CPT. Potency, µM (top dose mostly 46.2 µM), for the others: at the top dose activity change, negative = growth inhibition, most hits filed as inhibitors. DT40 Tdp1-/- hTDP1 cells, no CPT, ATP luminescence, 48 h. hit rate 15% among 420,000. AID 686978, 2013; further: nearly all actives have a fitted effect of over 55% in size
#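 Readout: luminescence from CellTiter-Glo after 30 min in the dark at RT. Cells: DT40 Tdp1-/- with stable hTDP1, 400/well. Exposure: compounds alone, ≥48 hr, 37 °C.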
# Gal4-VP16 FLuc: counter-screen for ROR gamma inhibitors: Gal4-VP16 reporter | Drosophila S2 Gal4-VP16 UAS-luciferase, luminescence, 20 h | Potency, µM (series often up to 53.6 µM), for inactives: at the highest dose activity, negative = inhibition, most hits filed as inhibitors | hit rate 3.5% among 310,000;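 further: Gal4-VP16 expression switched on by copper sulfate through the metallothionein promoter; nearly all actives have a fitted effect of over 50% in size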
# RORgamma inh: inhibitors of mouse ROR gamma transcriptional activity; Potency, µM (top dose mostly 53.6 µM), without a hit: at the highest dose activity change, negative = inhibition, usual class: inhibitors; hit rate 5.4% among 310,000; P51450; Drosophila S2 Gal4-RORgamma UAS-luciferase reporter, 20 h; AID 2551; further: nearly all actives have a fitted effect of over 60% in size
#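 In this cell-based reporter format, copper sulfate (700 uM final) drives Gal4–ROR gamma fusion expression from a metallothionein promoter in Drosophila Schneider cells; compounds preincubated 1 hr, reporter read after 20 hr at ambient temperature.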
# TDP1 cell CPT: growth inhibition of DT40 Tdp1-/-;hTDP1 cells with camptothecin (screen for TDP1 inhibitors); chicken DT40 Tdp1-/-;hTDP1 cells + 20 nM CPT, ATP luminescence, 48 h; Potency, µM (highest dose often 46.2 µM), for inactives: top-dose activity change, negative = growth inhibition, actives largely listed as inhibitors; hit rate 12% among 420,000; further: nearly all actives have a fitted effect of over 55% in size
#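 Chicken DT40 Tdp1-/- cells stably complemented with human TDP1 were seeded at 400 cells/well in medium containing 20 nM camptothecin, exposed to pin-transferred compounds, and grown at 37 °C for at least 48 hr. Viability was read as ATP luminescence.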
# 12-LOX inh: inhibitors of human 12S-lipoxygenase ALOX12; purified 12hLO, xylenol orange hydroperoxide absorbance; Potency, µM (top dose mostly 108 µM), inactives show top-dose activity change, negative = inhibition, actives largely listed as inhibitors; hit rate 1.1% among 580,000
# Target sequence (P18054 whole entry, looked up): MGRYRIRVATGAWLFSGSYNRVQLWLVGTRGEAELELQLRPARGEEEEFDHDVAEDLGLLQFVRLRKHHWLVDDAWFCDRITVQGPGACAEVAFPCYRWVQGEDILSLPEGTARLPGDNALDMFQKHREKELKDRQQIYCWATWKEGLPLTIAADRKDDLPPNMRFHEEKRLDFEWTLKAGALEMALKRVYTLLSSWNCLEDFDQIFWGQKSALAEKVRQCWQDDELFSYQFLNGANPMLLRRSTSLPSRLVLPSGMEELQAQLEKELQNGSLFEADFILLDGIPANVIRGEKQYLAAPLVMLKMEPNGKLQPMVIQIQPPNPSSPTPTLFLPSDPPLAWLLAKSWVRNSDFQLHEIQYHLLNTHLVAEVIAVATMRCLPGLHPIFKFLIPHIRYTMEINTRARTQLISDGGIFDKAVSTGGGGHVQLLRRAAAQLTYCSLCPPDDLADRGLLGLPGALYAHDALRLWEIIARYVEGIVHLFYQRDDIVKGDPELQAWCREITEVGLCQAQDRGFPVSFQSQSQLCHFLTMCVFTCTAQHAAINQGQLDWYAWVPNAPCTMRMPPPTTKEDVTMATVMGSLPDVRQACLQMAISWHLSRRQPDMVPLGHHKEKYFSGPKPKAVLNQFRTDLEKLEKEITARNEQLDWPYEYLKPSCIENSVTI
#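 Hydroperoxide product was detected by ferrous iron/xylenol orange as the 573 to 405 nm absorbance ratio. Arachidonic acid at 40 uM (final) was turned over for 30 min at room temperature by 150 nM human 12hLO, pH 7.0 Hepes buffer, after 15 min compound preincubation.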
# ELG1 repair inh: blocks ELG1-dependent DNA repair in HEK293T cells. HEK293T ELG1-luciferase reporter, luminescence, 16 h; DNA damage induced by 5-fluorouridine. Potency, µM (top dose mostly 46.1 µM), for inactives: at the top dose activity change, negative = inhibition, actives largely listed as inhibitors. hit rate 2.3% among 330,000. AID 504467; further: nearly all actives have a fitted effect of over 55% in size
#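 Overnight (16 hr) co-exposure of 2,000 cells/well to 5-fluorouridine and compound at 37 °C preceded detection. Luciferase was quantified via ONE-Glo luminescence; loss of signal denotes inhibition.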
# Active calls of the source: *; ? = inconclusive; . = no result given. The call rests on the fitted dose curve; in most records, active means well fitted curve in the direction sought with a large enough effect; inconclusive means small, poorly fitted or top-dose-only effect, or another doubt; inactive means no such curve, though single readings can be large; an effect the other way counts as inactive or inconclusive. On the % scale 0 is the no-effect control and ±100 the full control effect; potency means the concentration at half of the fitted maximal effect.
SMILES,DT40 TDP1 no CPT,Gal4-VP16 FLuc,RORgamma inh,TDP1 cell CPT,12-LOX inh,ELG1 repair inh
O=C1c2ccccc2C(=O)N1CCCCc1cn(C[C@H]2CC[C@H](Cn3cc(CCCCN4C(=O)c5ccccc5C4=O)nn3)O2)nn1,20.6µM*,.,.,?,-6.4%,8.2µM*
CCOC(=O)[C@@H](C)N(C(=O)OC(C)(C)C)S(=O)(=O)N(Cc1ccccc1)[C@H](C(=O)OC)C(C)C,?,.,.,23.1µM*,20.1%,.
COc1ccc(C(CCN2CCOCC2)c2c(O)cc(OC)cc2OC)cc1 (centres undefined),?,2.6%,-12.1%,?,0.4%,-1.0%
Cn1nc2n(c1=O)CCC(NC(=O)CCC1CCCCC1)CC2 (centres undefined),.,.,.,.,-4.8%,.
CC(=O)c1ccc(NC(=O)COC(=O)c2ccccc2N=Nc2ccc(N(C)C)cc2)cc1,20.6µM*,-3.5%,?,?,0.3%,-27.9%
CCn1c(SCC(=O)Nc2cc3oc4ccccc4c3cc2OC)nnc1-c1cccs1,?,?,-31.8%,?,-22.7%,18.4µM*
CC(CC(=O)NCc1coc(-c2cccs2)n1)NC(=O)c1ccccc1 (centres undefined),.,.,.,.,9.7%,.
CCCc1noc(-c2ccn3c(CNC(=O)C(C)Oc4ccccc4)nnc3c2)n1 (centres undefined),.,.,.,.,4.8%,.
CN1C(=O)CC(C(=O)O)C12CCN(Cc1cnn(C)c1)CC2 (centres undefined),.,.,.,.,-1.5%,.
CC(=O)S[C@@H]1CC2=CC(=O)CC[C@]2(C)[C@H]2CC[C@@]3(C)[C@@H](CC[C@@]34CCC(=O)O4)[C@H]12,5.8µM*,.,.,7.31µM*,-0.4%,.
CC(=O)/C(=N\Nc1ccc(Cl)cc1Cl)Sc1nnc(-c2ccccc2)n1-c1ccccc1,?,-24.6%,-26.4%,?,?,6.6%
O=C1NC(=S)SC1=Cc1cccs1,?,.,.,-5.2%,?,.
C=CCOc1ccc(/C=C/C(=O)OCC(=O)N2CCN(S(=O)(=O)c3ccc(C)cc3C)CC2)cc1,7.31µM*,.,.,?,23.3%,.
CCOc1cc(NC(=S)Nc2ccc(Cl)cc2)c(OCC)cc1NC(C)=O,?,?,11.2µM*,-28.3%,?,7.3µM*
CN(CCC#N)c1ccc(C=C(C#N)c2cccc(C(F)(F)F)c2)cc1,23.1µM*,.,.,16.4µM*,.,.
Cc1ccc(S(=O)(=O)N(C)C)cc1-n1c(SCC(=O)Nc2ccc(F)c(F)c2F)nc2ccccc2c1=O,20.6µM*,-7.9%,31.0%,14.6µM*,-1.8%,?
COC(=O)[C@]1(C)N[C@H](c2ccc(-c3cccc(Cl)c3)cc2)[C@@H]2C(=O)N(C)C(=O)[C@@H]21,?,.,.,?,-16.3%,-2.0%
FC(F)(F)c1ccc(NCc2ccccn2)nc1,-1.0%,-13.7%,-6.8%,-17.4%,0.0%,?
CCOC(=O)c1[nH]c2c(c1-c1ccccc1)C(=O)CC(c1ccc(OCC)cc1)C2 (centres undefined),-1.4%,-23.0%,22.3%,-25.5%,340.1%,8.5%
O=C(c1cc(-c2ccccn2)nc2ccccc12)N1CCOCC1,.,.,.,.,-8.7%,.
CCCCc1c(O)c2ccccc2n(CCCC)c1=O,?,-17.6%,5.3%,18.1%,5.9%,7.5%
Cc1ccc(C(=O)NCCN2C3=NC[C@H](C)N3C[C@H]2Cc2ccc(O)cc2)cc1Br,20.6µM*,-5.6%,0.4%,20.6µM*,-27.2%,3.2%
Cc1ccccc1C(=O)NC(=S)N(CCO)Cc1ccccc1,-25.1%,2.82µM*,2µM*,2.9%,3.1%,-3.4%
COc1ccc(CNC(=O)C[C@@H]2C[C@H]3c4cc(NC(=O)NC5CCCC5)ccc4O[C@H]3[C@H](CO)O2)cc1,13µM*,.,.,?,?,.
